Shown are actives, neighbours in structure and some others; about 21% of the full set was active somewhere.
AMA1-RON2 inh: inhibitors of Plasmodium falciparum AMA1-RON2 interaction; AID 720542; 360,000 tested, 0.2% active; AlphaScreen AMA1-biotinylated RON2 peptide binding; Potency, µM (highest dose often 58.2 µM), without a hit: at the highest dose activity change, negative = inhibition, usual class: inhibitors;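 also: potency is read from the fitted curve at half-maximal effect; 0% = vehicle wells and -100% = peptide control; nearly all actives have a fitted effect of over 45% in size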
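AMA1 (3D7) with his tag at 25 nM final met compounds first, then biotinylated RON2 peptide at 25 nM; detection used donor plus acceptor beads, 10 µg/mL apiece, read by AlphaScreen after 30 min at room temperature.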
HCV inhibitor: blocks hepatitis C virus; Huh7.5.1 HCVcc-Cre infection, luciferase reporter, 44 h; Potency, µM (series often up to 41.8 µM), for the others: at the highest dose activity change, negative = inhibition, hits mostly inhibitors; 340,000 tested, 3.4% active; AID 651820; also: potency is read from the fitted curve at half-maximal effect; % is scaled to controls: 0 for no effect and ±100 for the full control effect
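Infectious HCV cell culture screen: compound-treated cells (1,000/well, pre-plated 4 h) are infected with HCVcc-Cre at roughly 0.5 moi and grown 44 h. Infection is quantified by luciferase signal after 15 min substrate incubation at room temperature.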
Cycloheximide cs: counter-screen for Shiga toxin inhibitors: cycloheximide protein synthesis inhibition. 300,000 tested, 12% active. max response, %. cell reporter, cycloheximide protein synthesis inhibition counterscreen; in the data active = max response mostly above about 13%, no sharp cut-off; inactive = mostly below about 14%; also: read at 38.3 µM for the half of the compounds with a filed dose; 0% is about no effect
Pf growth 48h: inhibits P. falciparum growth in the first generation, 48 h; Potency, µM (titrated, usually from 28.7 µM), without a hit: top-dose activity change, negative = inhibition, usual class: inhibitors; P. falciparum luciferase growth in erythrocytes, 48 h; 310,000 tested, 5.9% active; also: potency is read from the fitted curve at half-maximal effect; % is scaled to controls: 0 for no effect and ±100 for the full control effect
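Luciferase-expressing parasites in RBCs, 2% Hct / 0.1% parasitemia final; RPMI 1640 + 0.5% Albumax; 37 C, 5% CO2, one generation; luminescence read-out, lower signal = inhibition.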
Pf growth 96h: inhibits malaria parasite growth, 96 h. 320,000 tested, 6.9% active. P. falciparum luciferase reporter growth, 96 h. Potency, µM (top dose mostly 28.7 µM), for the others: at the top dose activity change, negative = inhibition, usual class: inhibitors. AID 504834; also: potency is read from the fitted curve at half-maximal effect; % is scaled to controls: 0 for no effect and ±100 for the full control effect
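Plates of compound plus infected erythrocytes (2% hematocrit, 0.05% parasitemia final) incubate 96 hours, 37 C, 5% CO2. Detection reagent added; reduced luminescence from the parasites' luciferase reporter flags inhibition.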
Shiga toxin inh: inhibitors of Shiga toxin in Vero cells | inhibition, % at 38.7 µM | 290,000 tested, 9.2% active | Vero cells, Shiga toxin protein synthesis inhibition reporter; in the data active = inhibition mostly above about 28%, no sharp cut-off; inactive = mostly below about 43%; also: 0% is about no effect
An asterisk follows results filed as active; ? = inconclusive; · = no result given; [ ] = another dose, or the depositor's remark. Unless noted, calls follow the shape of the dose curve; as a rule, active = well fitted curve in the direction sought with a large enough effect; inconclusive = small, poorly fitted or top-dose-only effect, or another doubt; inactive = no such curve, though single readings can be large; an effect the other way counts as inactive or inconclusive.

SMILES | AMA1-RON2 inh | HCV inhibitor | Cycloheximide cs | Pf growth 48h | Pf growth 96h | Shiga toxin inh
COc1ccc(CN2C(=O)CC(=O)NC2=O)cc1 | 1.8% | 22.9% | -9.7 | 1.3% | 4.15µM* | -15.1
O=C(NC1CCCC1)c1cc2c(=O)n3ccccc3nc2s1 | 1.3% | -10.1% | · | 41.3% | 4.0% | ·
CC(=O)Nc1ccc(C=NNc2ccc([N+](=O)[O-])cc2S(=O)(=O)Nc2ccccc2C(=O)O)cc1 | 114.7% | 1.8% | · | · | · | ·
COc1ccc(-c2oc3ccccc3c2C(=O)OCc2ccccc2)cc1 | 72.8% | -22.7% | 31.0* | 19.2% | ? | 33.7*
CCOc1ccc(N(CC(=O)N2CCCCCC2)S(=O)(=O)c2ccc(F)cc2)cc1 | -0.6% | 12.2% | -5.2 | -14.7% | 81.0% | -17.4
COc1ccc(CN(C#N)c2nc(C)cc(C)n2)cc1 | -3.7% | 1.5% | 7.0 | ? | 7.38µM* | -3.2
COc1ccc(NC(=O)C/C(C)=N/NC(=O)c2cccs2)c([N+](=O)[O-])c1 | 78.6% | 5.2% | 60.9* | 17.6% | ? | 120.2*
CC(=O)Nc1sc(N/N=C/c2ccc(C)cc2)nc1-c1ccc(C)cc1 | 17.2% | -24.3% | 52.3* | ? | ? | 71.4*
COc1cccc(/C=N/Nc2ncnc3scc(-c4ccccc4)c23)c1O | 22.6% | ? | -0.3 | 2.94µM* | 2.33µM* | -2.1
Oc1cccc(CN2CCCCC2)c1 | 35.5% | 0.6% | -3.0 | -10.0% | ? | -6.4
O=C(COC(=O)c1ccc(Cl)s1)c1ccc[nH]1 | 0.0% | 8.4% | 26.6* | -4.3% | 32.8% | 73.2*
COCCCn1c(=O)c2sccc2n(Cc2ccc(C)cc2)c1=O | 38.5% | -6.9% | -0.4 | 0.5% | -7.5% | 1.5
CCc1cccc(CC)c1NC1=NCCN1 | · | · | -3.4 | · | · | -6.3
C#CCSc1nnc(-c2c[nH]c3ccccc23)n1C | 0.0% | 17.6% | 18.0* | ? | -22.9% | 2.0
CC1C(=O)N(Cc2cn(CCC3OCCCO3)nn2)CCS(=O)(=O)N1Cc1ccc(-c2ccc(Cl)c(Cl)c2)cc1 (configuration not stated) | -4.9% | · | · | · | · | ·
Cc1cc(C)cc(CC2CC(=O)N(c3ccc([N+](=O)[O-])cc3)C2=O)c1 (configuration not stated) | -8.9% | -8.1% | -1.9 | 144.7% | ? | -7.2
CCOC(=O)N1CCN(CC(O)COC2CC(C)CCC2C(C)C)CC1 (configuration not stated) | -0.9% | -10.4% | -3.9 | ? | · | -20.9
CCCc1nn(C)c(C(=O)Nc2ccc(C)c(C)c2)c1Cl | 11.5% | 6.7% | 31.6* | 70.3% | 52.1% | 92.4*
Cc1cc2nc(-c3nnnn3Cc3ccccc3)c(=O)[nH]c2cc1C | 4.7% | · | · | · | · | ·
CCN(C(=O)COC(=O)c1ccccc1Nc1ccccc1)c1c(N)n(Cc2ccccc2)c(=O)[nH]c1=O | -7.8% | ? | · | · | · | ·
C/C(=N\NS(=O)(=O)c1cccc([N+](=O)[O-])c1)c1cccnc1 | 22.3% | 19.8% | 0.7 | -2.1% | 99.7%[5.75 µM] | 25.5
O=C(C1CC1)N1CCN(c2nc3ccccc3s2)CC1 | -2.5% | -4.0% | 32.7* | 220.4% | 0.9%[5.75 µM] | 131.6*
O=C(CC(=O)NN=Cc1ccc2c(c1)CCC2)NN=Cc1ccc2c(c1)CCC2 | 19.8% | ? | · | · | · | ·
CCOC(=O)NC1(C(F)(F)F)NC(=O)N(c2cccc(C(F)(F)F)c2)C1=O (configuration not stated) | -6.0% | 4.9% | -1.0 | 6.2% | ? | -11.0
Cc1cccc2c(N)c3c(nc12)CCCC3 (tested in a mixture with another compound) | -4.0% | ? | 4.8 | 4.65µM* | ? | 7.8
SMILES | AMA1-RON2 inh | HCV inhibitor | Cycloheximide cs | Pf growth 48h | Pf growth 96h | Shiga toxin inh
O=C(NCCc1ccc(Cl)cc1)c1ccc2c(c1)OCO2 | 3.9% | -3.8% | 43.0* | 134.9% | 110.3% | 83.4*
Cc1cc(C)nc(SCC(=O)N2CCc3ccccc32)n1 | 11.0% | 0.8% | · | · | · | ·
COc1cccc(C(c2c(NC(=O)c3ccco3)sc(C)c2C)N2CCOCC2)c1 (configuration not stated) | -5.1% | ? | · | 4.65µM* | 3.29µM* | ·
C/C=C(\C)c1nnc(NC(=O)C(C)C)s1 | 8.7% | 11.4% | 19.0* | 34.6% | 9.6% | 12.8
CC(=O)Nc1ccc(-c2nc3cc(Cl)ccc3o2)cc1 | 38.6% | -11.1% | 52.4* | 123.1% | -5.2% | 109.3*
CCN1C(=O)[C@H]2[C@@H](c3ccc(-c4ccc5c(c4)OCO5)c(OC)c3)N[C@@](C)(C(=O)OC)[C@H]2C1=O | 1.0% | 3.16µM* | · | · | · | ·
Cc1ccc(C(=O)N/C(=C\c2ccccc2)C(=O)NCCCn2ccnc2)cc1 | -17.9% | 9.8% | -4.1 | -7.5% | 5.6% | -16.2
CCOc1ccc(CCNC(=O)COC(=O)/C=C/c2cccc(OC)c2)cc1OCC | -16.5% | -29.4% | · | -3.7% | ? | ·
CN(CCCNC(=O)c1ccccc1F)CCCNC(=O)c1ccccc1F | 0.0% | 12.8% | 5.3 | ? | 9.28µM* | -4.6
O=C(NCC1CCOCC1)c1cc(COc2ccc(F)cc2F)on1 | 13.2% | -4.6% | 10.4 | 19.0% | 26.3% | 22.1
Cn1c(NCCN2CCCC2)nc2cc(-c3ccsc3)sc2c1=O | 3.8% | · | · | · | · | ·
COc1cc(NC(=O)CCCN2C(=O)NC(C)(C)C2=O)cc(OC)c1 | 11.6%[11.6 µM] | 10.2% | · | 9.3% | 14.3% | ·
O=C(c1ccc(Cl)c(NC2=NC3CS(=O)(=O)CC3S2)c1)N1CCN(c2ccc(F)cc2)CC1 (configuration not stated) | 6.3% | 21.1% | -3.8 | -4.3% | 29.5% | -3.2
O=C(Nc1ccccc1F)c1cc(Cl)sc1Cl | 21.2% | -12.9% | 31.2* | · | 23.5% | 71.8*
COc1cccc(NC(=O)CCN2C(=O)c3ccccc3S2(=O)=O)c1 | 5.4% | -29.0% | 14.5* | 0.0% | · | 32.7
CCOc1cc2[nH]c(=S)n(CCC(=O)NC3CCCCC3)c(=O)c2cc1OCC | 93.7% | · | · | · | · | ·
Cc1cccn2c(=O)c(/C=C(\C#N)S(=O)(=O)c3ccccc3)c(Oc3ccc(Cl)cc3)nc12 | 2.5% | ? | -2.6 | ? | 11.7µM* | -3.0
O=C1CN(Cc2ccccc2)C(=NCc2ccco2)S1 | -7.4% | 6.6% | -2.4 | 1.85µM* | -3.8% | 4.1
COc1cc(/C=N\Nc2nc(-c3ccc(C)cc3)c(NC(C)=O)s2)ccc1O | 21.3% | -20.5% | 18.6* | 10.4µM* | 5.86µM* | 50.7
CC1(C)CO[C@@H](CC(=O)O)CN1 | · | · | · | -0.4% | -23.3% | ·
CCOC(=O)C1=CC[C@@H](c2ccccc2)N(S(=O)(=O)c2ccc(C)cc2)[C@H]1C=C(C)C | 4.2% | · | · | · | · | ·
